Tgondii IFNg – inhibitors of Toxoplasma gondii growth with IFN-gamma. Toxoplasma gondii growth in IFN-gamma-treated host cells; hits give low values. activity change, negative = inhibition, % (no concentration beside the values). 69,000 tested, 3.8% active; in the data active = activity change below about -70%, passing the limit was not always enough;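 note: host cells are HeLa cells infected with Toxoplasma gondii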
Starred values were filed as active, the others as inactive; i = inactive; ! = not active in a repeat. Only a selection was taken, and hits are over-represented in it overall.

SMILES	Tgondii IFNg
Cc1ncccc1Oc1ncnc(N2CCCC(O)(CO)CC2)c1C (stereo not drawn)	-6
Cc1oc2ccccc2c1CCOC(=O)c1ccc(Cl)cc1	31
CCCSCCCNc1nc(-c2nnc(-c3ccc(C)cc3)o2)nc2ccccc12	-26
O=S1(=O)N=S(c2ccccc2)c2ccccc21 (stereo not drawn)	-13
CCOc1ccccc1NC(=O)C(=O)NCCc1csc(-c2ccc(Cl)cc2)n1	-51
COc1ccc2c(c1)NC1(CCN(C(=O)Nc3cc(C)cc(C)c3)CC1)c1cccn1-2	414
CC1(C)CCC(CN2CCN(c3ccc(C(=O)NS(=O)(=O)c4ccc(NCC5CCOCC5)c([N+](=O)[O-])c4)c(Oc4cnc5[nH]ccc5c4)c3)CC2)=C(c2ccc(Cl)cc2)C1	-80*
CN(Cc1cccc(Cl)c1)c1nc(-c2cccnc2)nc2c1cnn2C	-82*
CCn1cc2c(n1)C(COC)CN(CC1CCOCC1)C2 (stereo not drawn)	96
O=C(NC(=S)Nc1ccc(S(=O)(=O)N2CCOCC2)cc1)c1cccs1	7
Nc1[nH]nc2nnc(-c3c(-c4ccccc4)nn4ccccc34)cc12	-45
CCOc1ccccc1-c1nc(Cn2nnc(C(=O)Nc3ccccc3OC)c2C)c(C)o1	-19
CCOc1ccc(Nc2nc(N)nc(CN3CCN(C)CC3)n2)cc1	31
CCCN1C(=O)CCc2cc(NS(=O)(=O)c3cccs3)ccc21	5
C=CC(=O)Nc1cc2c(Nc3ccc(F)c(Cl)c3)ncnc2cc1OCCCN1CCOCC1	-4
CCN1c2cc(C)ccc2-n2cccc2C12CCN(C(=O)Nc1cccc(Cl)c1C)CC2	-28
OC1(c2cccc(C(F)(F)F)c2)CCN(Cc2ncccc2F)CC1	0
C[C@@H]1CN([C@@H](C)CO)C(=O)CCCn2nncc2CO[C@H]1CN(C)C(=O)c1ccc(N2CCN(C)CC2)cc1	-87*
COc1cccnc1C(=O)N1CCOC(c2ccc(Cl)c(Cl)c2)C1 (stereo not drawn)	-6
COc1cccc(CNc2nc(-c3nnc(-c4ccc(C)cc4)o3)nc3ccccc23)c1	-11
c1coc(Cn2ccnc2-c2ccc(-c3ccn[nH]3)o2)c1	4
Cc1ccc(CN2Cc3nccn3CC(COc3cccnc3)C2)o1 (stereo not drawn)	7
CC(=O)N1CCC(Cn2ccnc2-c2cc3ccccc3s2)CC1	-47
CCC1COC2(CCCN(C(=O)Cc3cccnc3)C2)C1 (stereo not drawn)	34
C/C=C/c1ccc2c(c1)O[C@H](CN(C)C(=O)Nc1ccc(OC)cc1)[C@H](C)CN([C@@H](C)CO)S2(=O)=O	i
SMILES	Tgondii IFNg
COc1cccc(-c2nc(CSc3nc4c(=O)[nH]cnc4n3C)c(C)o2)c1OC	-5
O=C(Nc1ccc(OC(F)(F)F)cc1)c1cnn(-c2ccc(Cl)cc2)c1C(F)(F)F	-86*
CCOc1ccc(-c2nc3c(s2)CN(C(=O)Nc2ccccc2CC)CC3)cc1	-4
O=C(CSc1ccc(Br)cc1)Nc1ccc(OC(F)(F)F)cc1	-23
Cn1nccc1C(=O)N1CCc2c([nH]c3ccccc23)C1c1ccc(Cl)cc1 (stereo not drawn)	-115*
Cc1cc(Nc2ccccn2)cc(C2CCCN(S(=O)(=O)c3ccc(F)cc3)C2)n1 (stereo not drawn)	-65
Cc1cccc(C(C(=O)NCc2ccc(CN)cc2)N(C)C)c1 (stereo not drawn)	-2
CCOCC(=O)N1CCC2C1CCC(=O)N2c1cnn(C)c1 (stereo not drawn)	4
COc1cc(C(=O)N2CCC(c3onc4c3CCC4)CC2)cc(OC)c1OC	8
Cc1ccc(C(C)CCN2CCC3(CC2)C(=O)N(C(C)C)C(=O)N3CCC(C)C)o1 (stereo not drawn)	-47
c1ccc2[nH]c(CC3CCCN(Cc4ccnc(N5CCOCC5)n4)C3)nc2c1 (stereo not drawn)	-16
C[C@]12CC[C@@H]3c4ccc(O)cc4CC[C@H]3[C@@H]1CC[C@@H]2OC(=O)CCC(=O)O	1
COCCN1C(=O)CCc2cc(NS(=O)(=O)c3ccc(C)c(C)c3)ccc21	22
Cc1cnccc1N1CCCN(C(=O)CC2CCc3ccccc32)CC1 (stereo not drawn)	-20
CC(C)(C)c1ccc(C(O)CCCN2CCC(C(O)(c3ccccc3)c3ccccc3)CC2)cc1 (stereo not drawn)	-91*!
COc1ccc(-c2nc3c(s2)CN(S(=O)(=O)c2cc(OC)ccc2OC)CC3)cc1	-120*
Fc1cnc(NC2COC3(CCCN(CC4CCOCC4)C3)C2)nc1 (stereo not drawn)	-2
COc1ccc(C)cc1NC(=O)c1c(O)c2cccnc2n(-c2ccccc2)c1=O	-38
Cc1nc(C(C)NC(=O)Cn2c(C3CC3)nc3ccccc32)n[nH]1 (stereo not drawn)	-7
CCCc1cc(C(=O)Nc2cnn(Cc3ccc(F)cc3)c2)n[nH]1	-90*
O=C(Cn1ncc2c(N3CCCC3)ncnc21)Nc1ccc(OC(F)(F)F)cc1	0
Cc1nc(C)c(C(=O)N2CCc3cc(-c4csc(C5CC5)n4)ccc32)s1	-109*
O=C1CCC(C(=O)Nc2ccc(Oc3ccc(F)cc3)cc2)NC(=O)N1 (stereo not drawn)	-6
C#CCOC(=O)NC(=O)c1ccc(C(F)(F)F)cc1	-15
CCOCC1CN(C(=O)c2cccs2)Cc2cnn(CC3CC3)c21 (stereo not drawn)	-16
SMILES	Tgondii IFNg
Cc1cnn(Cc2nc(-c3ccc(NC(=O)c4ccc(F)cc4)cc3)oc2C)c1	-82*
Cc1oc(-c2ccc(C(=O)NCC3CCCO3)cc2)nc1CN1CCN(c2ccccc2)CC1 (stereo not drawn)	95
CCOc1nc2cccc(C(=O)OCc3oc(=O)oc3C)c2n1Cc1ccc(-c2ccccc2-c2noc(=O)[nH]2)cc1	-6
CNC(=O)CCN(C)Cc1cc2n(n1)CCNC2	3
O=C(CCCCC1SCC2NC(=O)NC21)NC1(c2ccc3c(c2)OCO3)CCCC1 (stereo not drawn)	-2
CC(=O)Nc1nc(C2CN(C(=O)c3ccn(C)n3)C2)cs1	-4
CCC(Nc1cccc(OC)c1)C(=O)N(C)Cc1n[nH]c2c1CCC2 (stereo not drawn)	-3
O=C(NC1CCC1)[C@H]1C[C@H]2CN(Cc3ccc(Cl)cc3)C[C@H]1O2	-93*
CC(C)n1ccnc1CNC(=O)CCc1c[nH]c2ccccc12	-6
Cc1nc(-c2ccc(F)cc2)sc1CCNC(=O)c1cccc(F)c1	-38
CC(Cc1ccc2c(c1)OCO2)CN1CC2C[C@@H](O)CN2C[C@H]1C (stereo partly drawn)	-86*
COc1ccc(S(=O)(=O)NCCc2sc(-c3ccc(OC)c(OC)c3)nc2C)cc1C	185
COc1ccccc1NC(=O)N1C[C@@H]2N[C@H](C1)C2c1ccc(-c2cccc(C#N)c2)cc1 (stereo partly drawn)	-33
CCOc1ccccc1NC(=O)c1nnn(Cc2nc(-c3cccc(OC)c3OC)oc2C)c1C	-79*
COc1ccccc1C1=NOC(C)(C(=O)N(C)Cc2ccccc2N2CCOCC2)C1 (stereo not drawn)	-64
COc1ccc(N(Cc2cccnc2)C(=O)c2ccccc2Cn2ccnc2)cc1	-5
CCOc1ccc(-c2nc(Cn3c(=O)c4cccnc4n(-c4ccc(OC)cc4)c3=O)c(C)o2)cc1	12

Assay outcomes (PubChem)
